Compound activity (PubChem)
The entries come from a sample that favours hits as a whole.
FBPA Giardia inh: qHTS Assay for Inhibitors of Fructose-1,6-bisphosphate Aldolase from Giardia Lamblia; A8B2U2; purified Giardia FBPA; Potency, µM (series often up to 59.6 µM), for inactives: top-dose activity, negative = inhibition, most hits filed as inhibitors; 290,000 tested, 0.71% active; also: potency is read from the fitted curve at half-maximal effect; % is scaled to controls: 0 for no effect and ±100 for the full control effect; nearly all actives have a fitted effect of over 55% in size
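Giardia FBPA (40 nM reagent) was preincubated 10 min at RT with compound (up to 57.5 uM final), then substrate plus GAPDH/TPI/NAD/arsenate coupling system with diaphorase/resazurin was added; resorufin fluorescence (525/598 nm) was read after 20 min.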
Tb PYK inh: qHTS of Trypanosoma Brucei Inhibitors; TbPYK enzyme, Kinase-Glo Plus ATP luminescence, 45 min; 410,000 tested, 0.12% active; AID 624173, 2012; Potency, µM (titrated, usually from 76.8 µM), inactives show at the top dose activity, negative = inhibition, most hits filed as inhibitors; also: potency is read from the fitted curve at half-maximal effect; % is scaled to controls: 0 for no effect and ±100 for the full control effect; nearly all actives have a fitted effect of over 50% in size
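ADP (130 uM final) triggers the TbPYK reaction after compound addition; incubation is 45 min at room temperature. Kinase-Glo Plus is then added and luminescence imaged. Normalized data are fitted to concentration-effect curves.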
LmPK inhibitor: qHTS Assay for Inhibitors of Leishmania Mexicana Pyruvate Kinase (LmPK). purified LmPK, Kinase-Glo ATP luminescence, 1 h. Q27686. Potency, µM (doses to about 57.5 µM), without a hit: at the top dose activity change, negative = inhibition, most hits filed as inhibitors. 290,000 tested, 0.37% active; also: potency is read from the fitted curve at half-maximal effect; % is scaled to controls: 0 for no effect and ±100 for the full control effect
Target sequence (Q27686 whole entry, looked up): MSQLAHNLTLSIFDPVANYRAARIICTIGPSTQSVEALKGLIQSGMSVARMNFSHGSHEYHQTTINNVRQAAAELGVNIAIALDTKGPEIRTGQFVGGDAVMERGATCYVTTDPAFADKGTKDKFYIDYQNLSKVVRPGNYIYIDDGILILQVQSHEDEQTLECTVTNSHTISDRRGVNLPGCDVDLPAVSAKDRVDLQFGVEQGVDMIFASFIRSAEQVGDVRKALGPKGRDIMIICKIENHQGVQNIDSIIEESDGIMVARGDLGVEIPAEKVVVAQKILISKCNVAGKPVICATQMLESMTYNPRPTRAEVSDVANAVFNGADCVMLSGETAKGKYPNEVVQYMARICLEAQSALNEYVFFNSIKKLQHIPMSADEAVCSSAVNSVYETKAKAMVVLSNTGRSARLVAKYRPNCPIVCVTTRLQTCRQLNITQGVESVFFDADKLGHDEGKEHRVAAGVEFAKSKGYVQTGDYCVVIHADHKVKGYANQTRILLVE
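Purified LmPK (0.1 nM) converted ADP (0.1 mM) to ATP with PEP (0.5 mM) in imidazole buffer pH 7.2 with KCl and MgCl2, 1 h at room temperature. ATP was read by Kinase-Glo luminescence; data normalized to uninhibited and no-enzyme controls.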
CHX counter: Cycloheximide Counterscreen for Small Molecule Inhibitors of Shiga Toxin. max response, %. cell reporter, cycloheximide protein synthesis inhibition counterscreen. 300,000 tested, 12% active; in the data active = max response mostly above about 13%, no sharp cut-off; inactive = mostly below about 14%; also: read at 38.3 µM for the half of the compounds with a filed dose; 0% is about no effect
Sm TGR inh: qHTS Assay for the Inhibitors of Schistosoma Mansoni Peroxiredoxins; Schistosoma mansoni thioredoxin glutathione reductase (TGR), Q962Y6; purified TGR, DTNB reduction, TNB absorbance 405 nm; Potency, µM (titrated, usually from 114 µM), for the others: top-dose activity change, negative = inhibition, usual class: inhibitors; 360,000 tested, 3% active; also: potency is read from the fitted curve at half-maximal effect; % is scaled to controls: 0 for no effect and ±100 for the full control effect; nearly all actives have a fitted effect of over 60% in size
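First, TGR (20 nM dispensed) and NADPH were mixed with compound. Second, a 15 min room-temperature incubation followed. Third, further NADPH and then DTNB were added to start the reaction. Finally, TNB absorbance was monitored kinetically.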
Shiga inhibitor: A qHTS for Small Molecule Inhibitors of Shiga Toxin; Vero cells, Shiga toxin protein synthesis inhibition reporter; 290,000 tested, 9.2% active; inhibition, % at 38.7 µM; in the data active = inhibition mostly above about 28%, no sharp cut-off; inactive = mostly below about 43%; also: 0% is about no effect
Numbers without * were called inactive; ? = inconclusive; . = no result shown; ! = a repeat was not active; [ ] = dose if it differs, or a comment. Unless noted, calls follow the shape of the dose curve; as a rule, active = well fitted curve in the direction sought with a large enough effect; inconclusive = small, poorly fitted or top-dose-only effect, or another doubt; inactive = no such curve, though single readings can be large; an effect the other way counts as inactive or inconclusive.

SMILES | FBPA Giardia inh | Tb PYK inh | LmPK inhibitor | CHX counter | Sm TGR inh | Shiga inhibitor
COc1ccc(C2c3c(n(C)c4ccccc34)C(=O)N2CC(=O)Nc2ccccc2Cl)cc1 (configuration not stated) | . | -0.9%[15.4 µM] | . | . | -4.1% | .
CCCCN(C(=O)C1CC(=O)N(c2ccc(C)cc2)C1)c1c(N)n(CCC)c(=O)[nH]c1=O (configuration not stated) | . | 0.9% | . | . | -4.3% | .
Cn1cccc1C(=O)N1CCC2(CCCN(Cc3ccc(C#N)cc3)C2)CC1 | -4.3% | 0.0% | . | . | . | .
CCn1c(C)c(C2N3CC4(C)CN2CC(C)(C3)C4=O)c2ccccc21 (configuration not stated) | . | 1.8% | . | . | 2.0% | .
CC1(C)O[C@H]2O[C@@H]([C@H](O)CON3C(=O)c4ccccc4C3=O)[C@H](O)[C@H]2O1 | -1.0%[12.9 µM] | . | . | . | . | .
CC(C)=NNc1nc2c(c(=O)n(C)c(=O)n2C)n1C | ? | -12.5% | -6.1% | -0.4 | -1.1% | 1.9
Cc1ccc(SCCN2CCN(CC(C)C)CCC2=O)cc1 | 3.5% | 1.9% | -3.7% | 31.2*! | ? | 84.5*
Cc1ccc(Nc2nc(-c3cccnc3)cs2)cc1C | 6.4% | -3.3% | -4.8% | 50.6* | 9.0% | 96.3*
COc1ccc(CNC(=O)CCCN2C(=O)c3cccnc3Oc3ccc(Cl)cc32)cc1 | . | -5.3%[15.4 µM] | . | . | 3.2% | .
CC1CCCCN1C(=O)CSc1nc2ccccc2[nH]1 (configuration not stated) | -0.3% | -4.5% | 1.0% | 32.6* | -3.4% | 81.3*
Cc1nc([N+](=O)[O-])c(Br)n1CC(=O)c1ccc(F)cc1 | 2.6% | -2.3% | 5.6% | -2.9 | 3.16µM* | -32.3
O=C(OCc1nc2ccccc2s1)C1CCN(S(=O)(=O)c2cccs2)CC1 | 6.0% | 0.6% | 3.8% | 34.9* | -7.9% | 97.5*
COC(=O)C1CCN(S(=O)(=O)c2cc3c4c(c2)CC(=O)N4CCC3)CC1 | . | 0.1% | . | . | 10.1% | .
CCCCn1c(-c2c(Cl)c(C)nn2C)n[nH]c1=S | -4.0% | 10µM* | -25.9% | -3.3 | 1.0% | -3.7
COc1ccc(N2C(=O)CC(NCCNc3ccc([N+](=O)[O-])cn3)C2=O)cc1 (configuration not stated) | -7.3% | -1.4% | 2.4% | -0.5 | 14.1µM* | -9.2
Cc1ccc(-c2nnc(SCC(=O)Nc3ccc(S(=O)(=O)N4CCCCCC4)cc3)o2)cc1 | -4.4% | 0.5% | 1.2% | -1.2 | -5.4% | 2.0
CC1CN(C(=O)c2cccc(COc3ccc(Br)cc3)c2)CC(C)O1 (configuration not stated) | 2.4% | 3.0% | 1.1% | 57.6* | 0.2% | 12.8*
CC1(C(=O)NCC2CC2)C=CC2(CCCCC2)N1C(=O)c1ccccc1 (configuration not stated) | 10.6% | 2.6% | -0.1% | 66.5* | -19.7% | 48.6*
CS(=O)(=O)N(Cc1ccccc1)c1ccccc1C(=O)Nc1ccccc1C(=O)NCc1ccco1 | -4.5% | -8.7% | 6.1% | -1.0 | 0.8% | -6.9
CC(C)OCCCn1c(SCc2cccc(Br)c2)nc2c(sc3ccccc32)c1=O | . | -1.7% | . | . | -3.9% | .
Clc1ccccc1C1=CC(c2ccco2)n2ncnc2N1 (configuration not stated) | -2.1% | -19.0% | 1.3% | -1.2 | 12.6µM* | -9.0
Cc1ccc(C)c(C(=O)COc2ccc(C)nc2[N+](=O)[O-])c1 | -16.9% | -13.5% | 1.6% | -2.9 | 11.2µM* | -7.7
CN(c1cnn(-c2ccccc2)c(=O)c1Cl)n1cccc1 | 0.2% | 8.8% | 4.5% | 34.5* | 4.1% | 56.4*
NC(=O)c1sc2nc(-c3ccco3)ccc2c1N | -20.2% | -16.0% | -6.4% | 37.3* | ? | 110.2*
CSc1nc(NCc2ccccc2)c2c3c(sc2n1)CN(C)CC3 | -20.6% | 0.1% | 3.2% | 19.2* | -2.5% | 53.0*
SMILES | FBPA Giardia inh | Tb PYK inh | LmPK inhibitor | CHX counter | Sm TGR inh | Shiga inhibitor
COc1ccc(NC(=O)c2ccc(Oc3ncccn3)cc2)cc1 | -0.5% | 4.0% | -3.7% | 21.8* | 10.4% | 57.4*
COc1ccccc1CCC(=O)N(C)CC(=O)Nc1ccc(F)cc1 | . | -1.1% | -12.1% | -1.5 | 0.8% | -38.6
Cc1ccsc1/C=N/Nc1nc(Cl)c(Cl)cc1Cl | -4.2% | 1.2% | -1.8% | 41.1* | 5.2% | 45.1
CC(O)c1nc2ccccc2n1CC(=O)Nc1ccc2c(c1)OCCO2 (configuration not stated) | 1.7% | 1.2% | 1.1% | 26.5* | -1.4% | 27.3
COC(=O)C1=C(C)NC(C)=C(C(=O)OCCCN2CCC(c3ccccc3)(c3ccccc3)CC2)C1c1cccc([N+](=O)[O-])c1 (configuration not stated) | . | 0.0% | . | . | . | .
Nc1nccc(N2CCCCC2)n1 | . | 0.4% | . | . | . | .
O=[N+]([O-])c1cc2ncccc2c2ncccc12 | . | 1.4% | . | . | . | .
O=C(CSc1nnc(-c2ccc(F)cc2)o1)N1CCCCC1 | 6.1% | -9.6% | -10.4% | 26.8* | 3.4% | 67.4*
C[C@@H](CN1C2=NC[C@H](C)N2C[C@H]1Cc1ccc(O)cc1)NC(=O)CCC1CCCCC1 | 0.5% | -7.5% | 4.0% | -3.5 | ? | -11.4
CS(=O)(=O)c1ccc(C(=O)OCC(=O)NC(=O)C2CCCCC2)cc1[N+](=O)[O-] | 1.8% | -9.2% | -0.4% | 18.0 | 7.08µM* | 17.6
O=C(NNc1ccc(Cl)cc1)c1c(F)cccc1Cl | -6.9% | -13.9% | 2.9% | 1.1 | -10.5% | 11.0
Cn1c(-c2ccc(F)cc2)cnc1NCc1cc2c(cc1[N+](=O)[O-])OCO2 | ? | -0.2% | 4.9% | 32.8* | -3.6% | 28.0
COc1ccc(-n2ccnc(NCc3ccc(C)cc3)c2=O)cc1OC | . | 0.3% | . | . | 5.6% | .
Cc1ccc(S(=O)(=O)N(C)C(C)CCc2ccco2)cc1 (configuration not stated) | . | 0.5% | . | . | 50.1µM* | .
O/N=C(/CCc1ccccc1)c1ccc2c(c1)OCCO2 | -3.7% | -7.9% | -16.8% | 37.5* | . | 75.2*
CCSc1nc(O)c(C2OC(=O)c3c2ccc(OC)c3OC)c(=O)n1-c1ccccc1 (configuration not stated) | 7.1% | 1.4% | 3.1% | -2.3 | 7.08µM* | 2.8
Cc1ccc(C(=O)C[n+]2ccc3ccccc3c2)cc1 | -0.1% | 3.3% | -0.6% | 22.1* | -2.1% | 44.7
CN(C)C(=O)c1noc2cc([N+](=O)[O-])ccc12 | 2.1% | 6.7% | -4.8% | -3.2 | -10.6% | -2.6
Cc1cc(C)nc(Nc2cccc(C(F)(F)F)c2)n1 | -23.5% | 6.2% | 1.5% | 2.3 | -20.5% | 14.6
COc1ccc(NC(=O)C2CCN(S(=O)(=O)c3c(C)noc3/C=C/c3ccco3)CC2)cc1 | . | 4.0% | . | . | -13.1% | .
O=c1c(-c2cc(F)cc(F)c2)nc2cnc(N3CCOCC3)nc2n1Cc1ccc(F)cc1 | 6.3% | . | . | . | . | .
CCN(CC)c1ccc(/C=N/NC(=O)c2ccc(Br)o2)cc1 | -0.8% | -10.2% | -6.5% | 32.9* | 0.2% | 37.9*
COc1ccc(-c2nc(CSCC(=O)N3CCN(c4ccc(F)cc4)CC3)c(C)o2)cc1 | . | 0.1% | . | . | -0.5% | .
